The text below walks through data of PubChem BioAssay (NCATS).

The target of experiment [1] is Tyrosyl-DNA phosphodiesterase 1 (Homo sapiens) (UniProt Q9NUW8). Description: Confirmation Assay for Inhibitors of Tyrosyl-DNA Phosphodiesterase (TDP1) (AID 489007). Further: potency means the concentration at half of the fitted maximal effect; nearly all actives have a fitted effect of over 40% in size. The conditions noted are these: recombinant human TDP1 enzymatic activity, dose-response. A digest of the protocol: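 Confirmation of primary-screen follow-ups in a qHTS format. Substrate cleavage by Tdp1 (1 nM) of a 3'-phosphotyrosine-FITC, 5'-biotin oligo (15 nM) was monitored as decreased AlphaScreen signal after a 5 min room-temperature reaction.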
Tyrosyl-DNA phosphodiesterase 1 (Homo sapiens), sequence (Q9NUW8 whole entry, looked up): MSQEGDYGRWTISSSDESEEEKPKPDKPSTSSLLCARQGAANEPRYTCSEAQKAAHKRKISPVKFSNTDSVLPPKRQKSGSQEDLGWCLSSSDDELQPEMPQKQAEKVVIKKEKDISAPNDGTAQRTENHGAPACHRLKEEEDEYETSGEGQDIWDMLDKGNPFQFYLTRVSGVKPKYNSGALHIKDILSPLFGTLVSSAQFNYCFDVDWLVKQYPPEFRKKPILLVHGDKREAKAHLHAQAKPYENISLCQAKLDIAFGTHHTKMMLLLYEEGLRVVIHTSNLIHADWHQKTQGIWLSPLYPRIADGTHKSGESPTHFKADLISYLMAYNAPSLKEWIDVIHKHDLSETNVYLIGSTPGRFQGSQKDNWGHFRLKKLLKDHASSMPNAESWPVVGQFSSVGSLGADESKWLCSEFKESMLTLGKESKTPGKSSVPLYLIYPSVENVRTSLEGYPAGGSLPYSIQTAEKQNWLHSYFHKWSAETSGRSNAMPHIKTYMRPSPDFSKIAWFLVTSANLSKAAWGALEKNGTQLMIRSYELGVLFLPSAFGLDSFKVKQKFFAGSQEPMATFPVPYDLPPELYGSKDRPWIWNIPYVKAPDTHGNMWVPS

Experiment [2] deals with Rap guanine nucleotide exchange factor 3 (Homo sapiens) (UniProt O95398). Description: Confirmatory qHTS for agonist of cAMP-regulated guanine nucleotide exchange factor 3 (EPAC1) (AID 1645881).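 Further: EPAC1 catalysed release of BODIPY-GDP from Rap1B seen as fluorescence loss; nearly all actives have a fitted effect of over 75% in size.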 A general note: In qHTS, concentration-response curves come from the screen itself.
Rap guanine nucleotide exchange factor 3 (Homo sapiens), sequence (O95398 whole entry, looked up): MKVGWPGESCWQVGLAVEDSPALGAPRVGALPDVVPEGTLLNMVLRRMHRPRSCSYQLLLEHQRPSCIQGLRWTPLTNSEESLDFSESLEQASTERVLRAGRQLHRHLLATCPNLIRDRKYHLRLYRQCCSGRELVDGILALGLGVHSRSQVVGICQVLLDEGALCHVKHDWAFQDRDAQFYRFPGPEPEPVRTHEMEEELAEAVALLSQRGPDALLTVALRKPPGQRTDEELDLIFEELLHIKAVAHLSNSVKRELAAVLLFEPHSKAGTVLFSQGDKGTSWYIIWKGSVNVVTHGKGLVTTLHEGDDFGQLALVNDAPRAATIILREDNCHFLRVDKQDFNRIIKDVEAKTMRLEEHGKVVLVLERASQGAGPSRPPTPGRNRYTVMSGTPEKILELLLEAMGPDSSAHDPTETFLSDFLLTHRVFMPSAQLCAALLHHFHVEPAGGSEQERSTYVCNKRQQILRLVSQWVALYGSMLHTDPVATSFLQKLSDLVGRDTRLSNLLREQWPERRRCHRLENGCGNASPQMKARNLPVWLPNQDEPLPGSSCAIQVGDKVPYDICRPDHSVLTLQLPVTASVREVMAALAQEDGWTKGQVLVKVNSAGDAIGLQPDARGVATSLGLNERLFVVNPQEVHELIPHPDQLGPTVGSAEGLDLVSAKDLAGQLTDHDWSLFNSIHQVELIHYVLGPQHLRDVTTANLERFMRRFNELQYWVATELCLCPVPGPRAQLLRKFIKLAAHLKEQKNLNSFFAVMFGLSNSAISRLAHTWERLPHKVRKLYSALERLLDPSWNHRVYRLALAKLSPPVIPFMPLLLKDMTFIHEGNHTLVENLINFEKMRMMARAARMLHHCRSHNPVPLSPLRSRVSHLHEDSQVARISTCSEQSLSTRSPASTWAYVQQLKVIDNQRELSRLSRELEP
Experiment [3] addresses Rap guanine nucleotide exchange factor 4 (Homo sapiens) (UniProt Q8WZA2). The experiment is described as follows: Confirmatory qHTS for antagonist of cAMP-regulated guanine nucleotide exchange factor 4 (EPAC2) (AID 1645885). Further: nearly all actives have a fitted effect of over 25% in size.
The target of experiment [4] is Rap guanine nucleotide exchange factor 3 (Homo sapiens) (UniProt O95398). Description: Counterscreen qHTS for antagonist of cAMP-regulated guanine nucleotide exchange factor 3 (EPAC1) (AID 1645888).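 Further: fluorescence loss as bound BODIPY-GDP is released from Rap1B.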 The method in brief: (§1)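 Rap1B-BODIPY-GDP 250 nM + GDP 50 uM; cpds 7-pt, final 9.74 nM–152 uM (activator mode) or from 7.32 nM upwards (inhibitor mode); RT; FI 480/540 nm at 5 and 30 min, then ± cAMP, reread.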
In general terms: A counterscreen serves to expose hits that act by an unwanted route or on another target.

Experiment [5] shares this target. Description: Counterscreen qHTS for agonist of cAMP-regulated guanine nucleotide exchange factor 3 (EPAC1) (AID 1645889). Further: nearly all actives have a fitted effect of over 40% in size. The method in brief: as §1

Results filed as inconclusive are left out. Active and inactive are the calls of the source. The call rests on the fitted dose curve; in most records, active means well fitted curve in the direction sought with a large enough effect; inconclusive means small, poorly fitted or top-dose-only effect, or another doubt; inactive means no such curve, though single readings can be large; an effect the other way counts as inactive or inconclusive.

Rap guanine nucleotide exchange factor 4 (Homo sapiens), sequence (Q8WZA2 whole entry, looked up): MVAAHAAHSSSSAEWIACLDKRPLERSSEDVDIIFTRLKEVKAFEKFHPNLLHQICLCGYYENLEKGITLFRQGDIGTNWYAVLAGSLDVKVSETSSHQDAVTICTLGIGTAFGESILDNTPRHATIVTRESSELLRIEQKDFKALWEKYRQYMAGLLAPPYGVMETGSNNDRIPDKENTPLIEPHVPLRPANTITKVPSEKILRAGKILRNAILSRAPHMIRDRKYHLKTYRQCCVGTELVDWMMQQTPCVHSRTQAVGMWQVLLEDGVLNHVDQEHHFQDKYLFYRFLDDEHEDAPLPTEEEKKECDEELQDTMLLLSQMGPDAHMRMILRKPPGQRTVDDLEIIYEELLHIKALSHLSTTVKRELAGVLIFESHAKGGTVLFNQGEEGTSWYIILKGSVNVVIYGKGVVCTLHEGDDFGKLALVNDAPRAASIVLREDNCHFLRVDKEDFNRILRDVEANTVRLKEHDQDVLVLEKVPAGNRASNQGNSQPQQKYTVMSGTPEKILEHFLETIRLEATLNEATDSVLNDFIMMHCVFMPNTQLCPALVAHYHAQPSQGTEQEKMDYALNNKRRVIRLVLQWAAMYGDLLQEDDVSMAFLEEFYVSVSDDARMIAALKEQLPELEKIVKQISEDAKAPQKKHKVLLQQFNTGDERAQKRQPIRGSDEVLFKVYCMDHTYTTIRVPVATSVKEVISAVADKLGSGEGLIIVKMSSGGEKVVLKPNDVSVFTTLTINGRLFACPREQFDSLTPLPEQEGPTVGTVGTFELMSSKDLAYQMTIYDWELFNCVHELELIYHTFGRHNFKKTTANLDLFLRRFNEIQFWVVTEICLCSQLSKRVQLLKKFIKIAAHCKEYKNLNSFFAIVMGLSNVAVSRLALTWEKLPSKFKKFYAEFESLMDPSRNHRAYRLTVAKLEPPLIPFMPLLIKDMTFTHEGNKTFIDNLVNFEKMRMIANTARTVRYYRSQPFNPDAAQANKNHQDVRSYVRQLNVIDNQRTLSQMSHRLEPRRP

Consider `CN1CCN2c3ccc(N)cc3CC3(C(=O)NC(=O)NC3=O)C2C1` (stereo not given), for which the Potency in experiment [1] was 14.1 µM (active). Moreover, the Potency result in experiment [2], in experiment [3] and in experiment [5] was “inactive” throughout. Moreover, in experiment [4], the result was inactive.
